Measurements from ChEMBL document CHEMBL1201862, “PubChem BioAssay data set” (2004).
The campaign covered roughly 400,000 compounds. About 2,100 (0.53%) were called active. About 14% were inconclusive and are not listed. No rule for the calls is given here. The entries come from a sample that favours actives as a whole.

What follows are compounds tested against Ataxin-2 (Homo sapiens) (UniProt Q99700) (assay: qHTS for Inhibitors of ATXN expression.).
Type: functional

Sequence of Ataxin-2 (Homo sapiens) (Q99700 whole entry): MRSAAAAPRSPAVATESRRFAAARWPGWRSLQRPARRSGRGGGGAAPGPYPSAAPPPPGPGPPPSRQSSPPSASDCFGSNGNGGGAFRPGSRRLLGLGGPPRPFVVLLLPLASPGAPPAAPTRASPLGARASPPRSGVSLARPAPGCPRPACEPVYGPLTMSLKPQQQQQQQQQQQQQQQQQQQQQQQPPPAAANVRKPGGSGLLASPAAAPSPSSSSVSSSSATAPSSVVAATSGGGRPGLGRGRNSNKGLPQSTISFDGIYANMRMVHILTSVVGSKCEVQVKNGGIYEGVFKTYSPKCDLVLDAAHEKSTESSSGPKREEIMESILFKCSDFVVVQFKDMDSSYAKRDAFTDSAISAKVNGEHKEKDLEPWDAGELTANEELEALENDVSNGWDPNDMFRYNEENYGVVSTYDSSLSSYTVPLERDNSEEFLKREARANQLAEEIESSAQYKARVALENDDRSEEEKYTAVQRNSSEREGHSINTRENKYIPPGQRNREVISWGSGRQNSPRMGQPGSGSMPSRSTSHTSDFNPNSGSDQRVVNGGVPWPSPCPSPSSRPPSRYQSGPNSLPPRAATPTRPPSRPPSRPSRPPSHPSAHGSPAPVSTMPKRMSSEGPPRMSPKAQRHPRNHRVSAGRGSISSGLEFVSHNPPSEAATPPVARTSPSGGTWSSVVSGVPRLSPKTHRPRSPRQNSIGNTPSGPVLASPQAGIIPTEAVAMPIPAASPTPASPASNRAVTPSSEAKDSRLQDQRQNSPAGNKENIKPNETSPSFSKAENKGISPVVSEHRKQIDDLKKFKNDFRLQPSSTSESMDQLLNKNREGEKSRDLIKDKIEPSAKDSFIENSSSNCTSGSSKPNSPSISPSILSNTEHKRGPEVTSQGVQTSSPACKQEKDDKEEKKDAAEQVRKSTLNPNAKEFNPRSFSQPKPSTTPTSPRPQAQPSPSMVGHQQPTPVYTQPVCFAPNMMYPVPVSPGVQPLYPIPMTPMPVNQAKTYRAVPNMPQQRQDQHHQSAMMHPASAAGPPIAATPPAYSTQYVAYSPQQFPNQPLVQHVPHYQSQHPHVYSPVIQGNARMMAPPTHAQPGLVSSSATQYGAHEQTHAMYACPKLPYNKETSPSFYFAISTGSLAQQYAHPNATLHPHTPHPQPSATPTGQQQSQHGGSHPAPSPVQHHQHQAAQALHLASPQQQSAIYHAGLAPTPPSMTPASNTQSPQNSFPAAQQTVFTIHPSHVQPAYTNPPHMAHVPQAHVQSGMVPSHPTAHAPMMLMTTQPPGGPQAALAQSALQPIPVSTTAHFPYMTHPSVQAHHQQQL

SMILES | Potency
COc1ccc(NC(=O)Cn2c(SCc3cc(C)ccc3C)nc3ccncc32)c(OC)c1OC | 39.8 µM (active)
NC(S)=NN=C1c2cc(OCCN3CCOCC3)ccc2-c2ccc(OCCN3CCOCC3)cc21 | 7.94 µM (active)
COc1ccc(-c2ccc(CN3C(CC(C)C)C(=O)N(Cc4cn(CC5CCCCC5)nn4)CCS3(=O)=O)cc2)cn1 (stereo unspecified) | 10 µM (active)
CC(C)n1c(=N)c(C(=O)NCc2cccnc2)cc2c(=O)n3ccccc3nc21 | inactive
CCSc1nnc2nc3c(c(O)n12)C1(CCCC1)Cc1ccccc1-3 | inactive
N#Cc1c(N)n(CCNC(=O)c2ccccc2)c2nc3ccccc3nc12 | inactive
O=C(NC1CCCC1)c1[nH]nc2ccccc12 | inactive
CCOC(=O)C1=C(N)Oc2cc(O)ccc2C1c1ccc(F)cc1F (stereo unspecified) | inactive
Cc1ccccc1NC(=O)c1ccc2snnc2c1 | inactive
COc1ccc(C(=O)Nc2nc3n(n2)C(c2ccccc2)C=C(c2ccccc2)N3)cc1 (stereo unspecified) | inactive
CCN(CC)c1ccc(/C=N/NC(=O)c2cccc(S(=O)(=O)N3CCOCC3)c2)c(O)c1 | inactive
CN1CCN(/N=C/c2ccc(N(c3ccccc3)c3ccccc3)cc2)CC1 | 31.6 µM (active)
Cc1cccc(C)c1N(CC(=O)NCc1ccc(F)cc1)C(=O)c1csnn1 | inactive
CCOc1ccccc1N(CC)C(=O)Cn1ncc2c(=O)oc3ccccc3c21 | inactive
COCCNc1oc(/C=C/c2ccccc2)nc1C#N | inactive
CC1CCc2cc(F)ccc2N1C(=O)CSc1n[nH]c2c3cc(F)ccc3nc-2n1 (stereo unspecified) | 22.4 µM (active)
CCOC(=O)c1c(NC(=O)C(C)Sc2c[nH]c3ccccc23)sc2c1CCC2 (stereo unspecified) | 3.16 µM (active)
CCCCCCCNC(=O)C1(CC2CC(c3cccc(Br)c3)=NO2)CCNCC1 (stereo unspecified) | 31.6 µM (active)
COC(=O)c1ccc(COc2ccccc2OC)o1 | inactive
O=C1c2cccc3cccc(c23)C(=O)C1(O)O | 15 µM (active)
NC(CCc1ccccc1)c1csc(NC(=O)Nc2cccc(C(F)(F)F)c2)n1 (stereo unspecified) | 39.8 µM (active)
CCCCn1c(=O)[nH]c2nc3cc(NC(C)=O)ccc3nc2c1=O | inactive
CCc1cc(S)n2c(nc3ccccc32)c1C#N | inactive
Cc1ccc(C)c(N(C)S(=O)(=O)c2ccc3[nH]cc(C(=O)NC4CCCC4)c(=O)c3c2)c1 | 28.2 µM (active)
CN1CCN(c2nc(-c3cccnc3)nc3scc(-c4ccccc4)c23)CC1 | inactive
COC(=O)c1ccc(/C=N/Nc2nc(C)c(C)s2)cc1 | inactive

SMILES | Potency
Cc1ccc(S(=O)(=O)N(C)c2ccc(OC(=O)c3cccs3)cc2)cc1C | inactive
C/C(=N\NC(=S)NCCc1ccccc1)c1ccc(Cl)cc1Cl | inactive
Cc1ccc2nc(N(CCCN(C)C)C(=O)c3ccc4c(c3)CCCC4)sc2c1 | 39.8 µM (active)
CCOc1ccc(C2C=C(c3cccc(OC)c3)Nc3nnnn32)cc1 (stereo unspecified) | inactive
Cc1ccccc1N(C(=O)c1snc(C(N)=O)c1N)C(C(=O)NCC1CCCO1)c1ccc(F)cc1 (stereo unspecified) | inactive
Clc1ccc(C2=Nn3c(nnc3-c3cc(-c4ccccc4)[nH]n3)SC2)cc1 | 35.5 µM (active)
O=C(CN1C(=O)CSc2ccc(C(F)(F)F)cc21)Nc1ccccc1 | inactive
C=CC[C@@H](Cc1ccc(F)cc1)C(=O)OC[C@H]1CCCN1C(=O)[C@H](CC=C)CC(=O)N(CCO)Cc1ccccc1 | 35.5 µM (active)
Cc1cc(/C=C2\C(=N)N3N=C(S(C)(=O)=O)SC3=NC2=O)c(C)n1Cc1ccccc1 | inactive
CN(C)CC1CC/C(=C\c2ccc(O)cc2)C1=O (stereo unspecified) | 39.8 µM (active)
O=C(NC(CC(=O)N1CCN(c2ccccc2)CC1)c1ccccc1)c1ccccc1 (stereo unspecified) | inactive
Cc1nc2nc(-c3ccc(F)cc3)cn2nc1C | inactive
O=C(O)C1Sc2nc(O)sc2C2c3ccc(O)cc3OC(=O)C12 (stereo unspecified) | inactive
N#CC1(Nc2cccc(Br)c2)C(=O)Nc2ccccc21 (stereo unspecified) | inactive
CCC1Cc2c(nc(N)c3c(N)nc(N4CCOCC4)c(C#N)c23)O1 (stereo unspecified) | inactive
CN(Cc1ccccc1)C(=O)c1ccc(S(=O)(=O)N(C)c2ccccc2)cc1 | inactive
Cc1sc2ncn(CC(=O)NCCCC(=O)N3CCN(Cc4ccc5c(c4)OCO5)CC3)c(=O)c2c1C | inactive
CN(C)c1ccc(C=Cc2nccc3ccccc23)cc1 | inactive
CN(C)c1ccc(/C=C/c2ccc3ccccc3n2)cc1 | inactive
COCCn1c(SCC(=O)NCc2ccc(OC)c(OC)c2)nc2ccccc21 | inactive
O=C(O)CN1C(=O)/C(=C\c2cccc(OCc3ccc(Cl)cc3)c2)SC1=S | inactive
O=[N+]([O-])c1cccc(S(=O)(=O)NC2CC3CCC2C3)c1 (stereo unspecified) | inactive
CC(C)c1ccc2nc3sc(C(=O)N4CCc5ccccc5C4)c(N)c3cc2c1 | inactive
C=CCn1cccc(/C=C/C(=O)c2ccc(C(C)(C)C)cc2)c1=S | 35.5 µM (active)
Cc1cc(OCC(=O)N2CCC(O)(c3ccc(Cl)cc3)CC2)c2c(C)cc(=O)oc2c1 | inactive
CC(C)C[C@@H](CN1CCC[C@H]1CN1C(=O)C(=O)NC[C@@H]1Cc1ccccc1)N1C[C@H](Cc2ccccc2)N(CC2CCCCCC2)C(=O)C1=O | 20 µM (active)

SMILES | Potency
CC(C)C[C@H](NC(=O)c1[nH]cnc1C(=O)N[C@H](C)c1ccccc1)C(=O)OC(C)(C)C | 39.8 µM (active)
CCCc1nc2c(C)cc(Br)cn2c1Cc1ccc(C)cc1 | 20 µM (active)
COc1ccc(COC(=O)C2CC(=O)N(Cc3ccccc3)C2)cc1 (stereo unspecified) | inactive
O=[N+]([O-])c1c(NCCCO)cc(SCc2ccco2)c2nonc12 | 31.6 µM (active)
Nc1c(C(=O)Nc2ccccc2)sc2nc(-c3ccco3)ccc12 | inactive
O=C(C1=NN(c2ccccc2)C2C(=O)N(c3ccccc3Cl)C(=O)C12)c1ccccc1 (stereo unspecified) | inactive
COc1ccccc1OCc1nnc(SCC(=O)N2CCCCC2)o1 | inactive
CCOc1ccc(CCNC(=O)C2CCCN(c3nnc(C)c4c(C)n(-c5ccccc5)nc34)C2)cc1 (stereo unspecified) | 31.6 µM (active)
Cc1nc2nc(SCC(=O)O)nn2c(C)c1Cc1ccccc1Cl | inactive
CCOCCCNC(=O)C(NC(=O)c1ccc2c(c1)OCO2)c1ccc(Cl)cc1 (stereo unspecified) | inactive
COc1ccc(-c2cc(C(F)F)n3ncc(C(=O)Nc4cc(C)on4)c3n2)cc1 | inactive
CCN(CC)c1ccc(/C=C/c2ccc3ccc(OC)cc3[n+]2CC)cc1 | 2.82 µM (active)
COc1ccc(NC(=O)c2cc(S(=O)(=O)N3CCCC3)ccc2C)cn1 | inactive
CCOCCCn1c(=N)c(C(=O)NCC2CCCO2)cc2c(=O)n3cccc(C)c3nc21 (stereo unspecified) | inactive
Cc1cc2[nH]c3c4ccccc4nc(C)c3c2cc1C | 28.2 µM (active)
CCCNC(=O)C[S+]([O-])Cc1nc(-c2ccccc2C)oc1C (stereo unspecified) | inactive
COc1ccccc1NC(=O)CSc1nnc(-c2ccoc2C)o1 | inactive
O=C1Nc2cc(C(=O)N3CCOCC3)ccc2S/C1=C/c1ccccc1F | inactive
N#Cc1c(N2CCCC2)ccc(Br)c1Cl | inactive
CCCCn1nc(NC(=O)c2cccs2)c2cc3cc(OC)ccc3nc21 | inactive
COc1cc(/C=C/C(=O)OCC(=O)N2CCC(Cc3ccccc3)CC2)ccc1O | inactive
Cc1ccc2[nH]c(NC3=NC(=O)c4ccccc43)nc2c1 | inactive
Cc1cc(C)n2c(=O)c3ccc(Cl)cc3nc2c1C#N | inactive
C=CCc1cccc(/C=N/NC(=O)C(=O)Nc2ccc(C)cc2)c1O | inactive
CN(/N=C/c1ccc(O)cc1O)c1nc(-c2ccccc2)cc(-c2ccccc2)n1 | 25.1 µM (active)
N#Cc1c(-c2ccccc2)cc(C2CC2)nc1SCC(=O)c1cccs1 | inactive

SMILES | Potency
COc1ccc(-c2nn(-c3ccccc3)cc2/C=N/Nc2ccc3ccccc3n2)cc1OC | inactive
O=c1c2ccccc2nc(/C=C/c2ccc([N+](=O)[O-])o2)n1CCCO | 15.8 µM (active)
CCCN(CCC)c1ccc(/C=C/c2ccc3cc(OCC)ccc3n2)cc1 | inactive
CN(C)S(=O)(=O)Oc1ccsc1C(=O)Nc1ccc(Br)cc1 | inactive
C[C@@H]1CN([C@@H](C)CO)S(=O)(=O)c2ccc(C#Cc3cccc(F)c3)cc2O[C@H]1CN(C)S(=O)(=O)c1cn(C)cn1 | 39.8 µM (active)
O=c1cc(-c2ccccc2)oc2ccc(O)cc12 | inactive
C/C(=N\Nc1ccc([N+](=O)[O-])cc1)c1ccco1 | inactive
O=C(O)CN1C(=O)C2C3CCC(C3)C2C1=O (stereo unspecified) | inactive
Cc1ccc(-c2nc3ccccn3c2Nc2ccc3c(c2)OCO3)cc1 | 35.5 µM (active)
COc1ccc(-n2c(=O)c3ccccc3n(CC(=O)Nc3cccc(OC)c3)c2=O)cc1 | 39.8 µM (active)
CC1(C)Cc2c(cnn2-c2ccccc2)C(NC(=O)CCN2CCCC2=O)C1 (stereo unspecified) | inactive
Cc1cccc(C(=O)NCCc2nc3ccccc3n2Cc2ccc(Cl)cc2)c1 | 28.2 µM (active)
N#C/C(=C/c1ccc(-c2ccc(Br)cc2)o1)C(=O)NC1CCCCC1 | inactive
CCOC(=O)c1sc(-c2cccc(C(F)(F)F)c2)nc1O | inactive
CCCn1c(=N)c(C(=O)NCC2CCCO2)cc2c(=O)n3cc(C)ccc3nc21 (stereo unspecified) | inactive
COCCCN=C(S)N1CCN(c2nc(-c3cccc(OC)c3)cs2)CC1 | inactive
O=C(C[C@H]1C[C@H](C(=O)N2CCCCC2)[C@@]2(CCc3ccccc3)c3[nH]c4cc(-c5ccco5)ccc4c3CCN2C1=O)NCCN1CCOCC1 | 31.6 µM (active)
c1ccc(C2=NN=C(c3ccncc3)c3ccc4ccccc4c3N2)cc1 | inactive
C[C@@H]1CN([C@@H](C)CO)C(=O)c2cccc(NC(=O)C3CCCCC3)c2O[C@@H]1CN(C)Cc1ccc(Cl)c(Cl)c1 | 35.5 µM (active)
O=C(N=Nc1c(O)n(Cc2ccccc2)c2ccccc12)c1cc2ccccc2cc1O | 39.8 µM (active)
Cc1cccn2c(=O)c3cc(C(=O)NCc4cccnc4)c(=N)n(CCCO)c3nc12 | inactive
COc1c2c(c3c(c1OC)c(=O)c1ccccc1n3C)OCO2 | inactive
CCSC1=NCCN1S(=O)(=O)c1ccc2ccccc2c1 | inactive
